The values that follow come from PubChem BioAssay (NCI).

Assay [1] in a line: NCI Yeast Anticancer Drug Screen. Data for the rad50 strain (AID 155).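 Further: 0% = growth of vehicle-only cultures of the same strain.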 Conditions: S. cerevisiae rad50 strain growth inhibition; at 50.0 µM; active compounds read high. The procedure, abridged:
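Growth of the mutant yeast was measured after compound exposure and referenced to vehicle-treated cultures.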

Assay [2] in a line: NCI Yeast Anticancer Drug Screen. Data for the mec2-1 strain (AID 157). Conditions: S. cerevisiae mec2-1 strain, at 50.0 µM, active compounds read high. A digest of the protocol:
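mec2-1 yeast strain, carrying an alteration in DNA damage repair or cell cycle control, was exposed to compounds; growth inhibition was measured relative to vehicle-treated controls.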

Assay [3] in a line: NCI Yeast Anticancer Drug Screen. Data for the sgs1 mgt1 strain (AID 161).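 Further: 0% = growth of cultures given vehicle only.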 As to conditions: S. cerevisiae sgs1 mgt1 strain, at 50.0 µM, active compounds read high. The procedure, abridged:
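This yeast growth screen uses a strain with defined DNA-repair lesions; compound-treated growth is compared with vehicle-treated growth.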

Assay [4] can be described thus: NCI Yeast Anticancer Drug Screen. Data for the cln2 rad14 strain (AID 165).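 Further: 0% = growth equal to vehicle treated cultures.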 As to conditions: S. cerevisiae cln2 rad14 strain, at 50.0 µM, active compounds read high. A digest of the protocol: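 Yeast carrying cln2 and rad14 alterations (cell cycle control and DNA damage repair) were exposed to compounds. Growth inhibition was measured against vehicle-treated controls.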

A short description of assay [5]: NCI Yeast Anticancer Drug Screen. Data for the bub3 strain (AID 167). As to conditions: S. cerevisiae bub3 mutant strain, at 50.0 µM, active compounds read high. The procedure, abridged:
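Whole-cell yeast assay. The mutant strain was incubated with compounds, and growth inhibition was determined by comparison with vehicle-treated cells.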

The nature of assay [6]: NCI Yeast Anticancer Drug Screen. Data for the mlh1 rad18 strain (AID 175). Conditions: S. cerevisiae mlh1 rad18 strain growth inhibition; at 50.0 µM; active compounds read high. A digest of the protocol: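 Growth inhibition of the yeast strain was measured after compound exposure and expressed relative to vehicle-treated controls. The strain carries defined defects in DNA damage repair.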

Compounds without any hit were thinned out: in the full panel of roughly 79,000, 15% have a hit. A number with no mark means an inactive call. The source made the active and inactive calls. No stated cut-off is given here; in the data, active means growth inhibition above about 70%; inactive means the rest.

For the compound `NNC(=O)Sc1ccccc1`, the growth inhibition in assay [1] is -14.8%; in assay [2], 9.65%; in assay [3], -12.8%; in assay [4], -31.9%; in assay [5], -12.3%; in assay [6], -0.45%.

Consider `CCCCCCCCCCCCCCCC[N+](C)(C)CC#CCCl`, for which the growth inhibition in assay [1] was -3.15%; in assay [2], 99.5% (active); in assay [3], 48.6%; in assay [4], 98.7% (active); in assay [5], 99.3% (active); in assay [6], 48.8%.

`CCOC(=O)C1CC(=O)C=C2CCCCC21` (centres undefined): the growth inhibition in assay [1] is -4.05%; in assay [2] it was -27.7%; in assay [3], -7.55%; in assay [4] it was 5.35%; in assay [5] it was -30.1%; in assay [6] it was 13.4%.

`N#Cc1nc(-c2cc([N+](=O)[O-])cc([N+](=O)[O-])c2)oc1N`: the growth inhibition in assay [1] is -14.6%; in assay [2], -10.6%; in assay [3], -4.7%; in assay [4], 1.8%; in assay [5], 0.05%; in assay [6], -8.6%.

With `Cc1cccc2c1Oc1ccccc1C2NC(=O)OCCCl` (centres undefined), the growth inhibition in assay [1] was 1.8%; in assay [2], 13.1%; in assay [3], 8.7%; in assay [4] it was -37%; in assay [5], 0.85%; in assay [6], 12.8%.

Take `NC(=S)c1ccncc1`: the growth inhibition in assay [1] is 6.5%; in assay [2], 8.15%; in assay [3], 13%; in assay [4], 12.7%; in assay [5], 5%; in assay [6], -27.4%.

As to `CN(c1ccccc1)S(=O)(=O)c1ccc([N+](=O)[O-])cc1`, the growth inhibition in assay [1] is -13.4%; in assay [2], -52.7%; in assay [3] it was 6.75%; in assay [4], -7.1%; in assay [5], 21.8%; in assay [6], -5.45%.

As to `CN=C1N[N+]2=CCCCC2S1` (centres undefined), the growth inhibition in assay [1] is 17.8%; in assay [2] it was 3.35%; in assay [3], 19.7%; in assay [4] it was 0.75%; in assay [5] it was 2.4%; in assay [6], 13.3%.

As to `Brc1c2ccccc2cc2ccccc12`, the growth inhibition was 22% in assay [1]; 29.8% in assay [2]; 25% in assay [3]; -8.8% in assay [4]; 63.4% in assay [5]; 42.6% in assay [6].

For `CCC(c1ccc(N(CC)CC)cc1[N+](=O)[O-])c1ccc(N(CC)CC)cc1[N+](=O)[O-]`, the growth inhibition in assay [1] was 29%; in assay [2] it was 26.4%; in assay [3] it was 44.5%; in assay [4], 36.5%; in assay [5] it was 28.9%; in assay [6], 20.1%.

`O=C(O)c1c(O)cc(=O)oc1-c1ccccc1Cl`: the growth inhibition in assay [1] is -17.4%; in assay [2], -23.2%; in assay [3], -17.4%; in assay [4], -13.6%; in assay [5], -18.9%; in assay [6] it was -16.9%.

For `CCC(=O)NCCc1ccccc1`, the growth inhibition in assay [1] was -16.2%; in assay [2], 29.6%; in assay [3], 14.3%; in assay [4], -13.1%; in assay [5], -5.8%; in assay [6], -10.4%.

Consider `CCCCCCCN=C(N)CSSCC(N)=NCCCCCCC`, for which the growth inhibition in assay [1] was 98.9% (active); in assay [2] it was 99% (active); in assay [3], 99.3% (active); in assay [4] it was 98.7% (active); in assay [5] it was 98.9% (active); in assay [6] it was 99.2% (active).

Consider `CC(=O)Nc1ccc(S(=O)(=O)n2c(=O)oc3cc(Cl)ccc32)cc1`, for which the growth inhibition in assay [1] was 3.4%; in assay [2], -2.6%; in assay [3], 3.1%; in assay [4] it was -2.4%; in assay [5], 2.95%; in assay [6] it was 13.5%.

Regarding `O=C(Nc1ccc2ccccc2c1)c1ccc(Cl)cc1`, the growth inhibition was 4.65% in assay [1]; -9.65% in assay [2]; -15.1% in assay [3]; 7.05% in assay [4]; 31.4% in assay [5]; 1.4% in assay [6].

With `C=CCNC(=O)CN(CC(=O)OC)C1CCCCC1N(CC(=O)OC)CC(=O)OC` (centres undefined), the growth inhibition is -8.3% in assay [1]; -6.6% in assay [2]; -1.8% in assay [3]; 6.75% in assay [4]; 2% in assay [5]; 1.75% in assay [6].

Take `CCOc1cc2c(cc1OC)c[n+](C)c1c3cc(OC)c(OC)cc3ccc21`: the growth inhibition was 22.5% in assay [1]; 10.9% in assay [2]; 15% in assay [3]; -2.1% in assay [4]; -6.05% in assay [5]; 14.6% in assay [6].

For the compound `CCOC(=O)Cn1c(=O)[nH]c(=O)c2[nH]cnc21`, the growth inhibition was 9.85% in assay [1]; -5.35% in assay [2]; -1.3% in assay [3]; 9.35% in assay [4]; 13.3% in assay [5]; 23.8% in assay [6].

For `O=C(O)CCC(=O)NC(c1ccccc1)(c1ccccc1)c1ccccc1`, the growth inhibition was -17.4% in assay [1]; -9.45% in assay [2]; -0.15% in assay [3]; -37.1% in assay [4]; 3.2% in assay [5]; 3.1% in assay [6].
